Results taken from the supplement of paper PMC12350171.
Counter-ions that a name gives are not always drawn. A number with no mark means an inactive call.

Tests used:
Details in all cases: 20 µM
[1] = system: P. vulgatus RND KO; experiment: growth AUC normalised to DMSO control (median) (fraction of control); higher = less growth inhibition, active = hit call of the paper
Outline: (§1)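 After two overnight anaerobic passages, strains were inoculated at OD578 0.01 into mGAM in 96-well plates containing approved-drug library compounds at 20 μM and 1% DMSO. Growth was followed by reading OD578 hourly for 24 h within an anaerobic incubator. Area under the curve, taken by the trapezoidal rule up to the start of stationary phase, was normalised to same-plate vehicle wells, and the median of three biological replicates is listed.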

[2] = system: P. vulgatus WT; experiment: as above
Outline: as §1

[3] = system: S. enterica typhimurium WT; experiment: as above
Outline: as §1

[4] = system: S. enterica typhimurium tolC KO; experiment: as above
Outline: as §1

[5] = system: Shigella flexneri; experiment: growth AUC normalised to DMSO control (fraction of control); higher = less growth inhibition, active = hit call of the paper
Outline: (§2)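 For the AUC endpoint, growth curves were integrated by the trapezoidal rule up to the exponential-to-stationary transition and normalised to DMSO controls on the same plate. The curves came from OD578 readings taken hourly for 24 h, in three biological replicates. Pathogens had been passaged anaerobically twice and inoculated at an OD578 of 0.01 into pre-reduced mGAM plates carrying 20 μM compound and 1% DMSO, sealed with breathable membranes. Medium for Haemophilus parainfluenzae also contained hemin and NAD.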

[6] = system: Vibrio cholerae; experiment: as above
Outline: as §2

[7] = system: Yersinia pseudotuberculosis; experiment: as above
Outline: as §2
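For growth AUC normalised to DMSO control (median) in this document: active when median AUC fell below 0.1.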

SMILES	growth AUC normalised to DMSO control [1]	growth AUC normalised to DMSO control [2]	growth AUC normalised to DMSO control [3]	growth AUC normalised to DMSO control [4]	growth AUC normalised to DMSO control [5]	growth AUC normalised to DMSO control [6]	growth AUC normalised to DMSO control [7]
O=c1[nH]cnc2c1ncn2[C@@H]1O[C@H](CO)[C@@H](O)[C@H]1O [Inosine]	1.01	1.04	0.991	1.01			
CC(C)OC(=O)C(C)(C)Oc1ccc(C(=O)c2ccc(Cl)cc2)cc1 [Fenofibrate]	0.996	1.01	1	0.94	0.971	1	0.992
C[C@]12CC[C@@H]3c4ccc(O)cc4CC[C@H]3[C@@H]1C[C@@H](O)[C@@H]2O [Estriol]	0.979	0.978	1	0.993		1.02	1.01
Cc1ncc(C[n+]2csc(CCO)c2C)c(N)n1 [Thiamine hydrochloride]	0.978	0.981	0.998	0.996	0.961	0.967	0.999
CC(C)NC[C@@H](O)COc1cccc2ccccc12 [(R) Propranolol hydrochloride]	0.978	0.988	0.984	0.983	1.02	1.02	0.999
CC(C)(C)C(=O)C(Oc1ccc(Cl)cc1)n1ccnc1 (centres undefined) [Climbazole]	0.968	0.984	0.993	0.953			
CNCc1cc(-c2ccccc2F)n(S(=O)(=O)c2cccnc2)c1 [Vonoprazan]	1.02	1.04	1	0.995			
CCOC(=O)C(C)(N)Cc1cc(I)c(Oc2cc(I)c(O)c(I)c2)c(I)c1 (centres undefined) [Etiroxate hydrochloride]	0.415	0.571	1.01	1			
CCN(CC)C(=S)SSC(=S)N(CC)CC [Disulfiram]	0.896	1.07	0.995	1	0.968	0.989	0.97
C[C@H]1[C@H](NC(=O)/C(=N\OC(C)(C)C(=O)O)c2csc(N)n2)C(=O)N1S(=O)(=O)O [Aztreonam]		0.134			0.0599 (active)	0.773 (active)	0.135 (active)
CC[C@@H]([C@H](C)O)n1ncn(-c2ccc(N3CCN(c4ccc(OC[C@@H]5CO[C@@](Cn6cncn6)(c6ccc(F)cc6F)C5)cc4)CC3)cc2)c1=O [Posaconazole hydrate]	0.87	0.875	1.01	0.979			
CC(=O)N[C@@H](CCC(N)=O)C(=O)O [Acetyl-L-glutamine]	0.995	1	0.998	0.999			
CCC(=O)O[C@@H]1CC(=O)O[C@H](C)C/C=C/C=C/[C@H](O)[C@H](C)C[C@H](CC=O)[C@H](O[C@@H]2O[C@H](C)[C@@H](O[C@H]3C[C@@](C)(O)[C@@H](OC(=O)CC)[C@H](C)O3)[C@H](N(C)C)[C@H]2O)[C@H]1OC [Midecamycin]	0.00894 (active)	0.0119 (active)	0.998	0.0799 (active)			
CCOc1ccccc1OCCN[C@H](C)Cc1ccc(OC)c(S(N)(=O)=O)c1 [(R)-Tamsulosin hydrochloride]	0.997	1.01	1	0.965			
Cc1cn([C@H]2C[C@H](N=[N+]=[N-])[C@@H](CO)O2)c(=O)[nH]c1=O [Zidovudine]		0.986	0.304		0.155 (active)	0.956	0.781 (active)
CCC1(c2ccccc2)C(=O)NCNC1=O [Primidone]	1	1	1	0.997	0.971	0.976	0.951
NC(=O)c1cn(Cc2c(F)cccc2F)nn1 [Rufinamide]	0.994	0.963	1	1			
COC1=CC(=O)C[C@@H](C)[C@]12Oc1c(Cl)c(OC)cc(OC)c1C2=O [Griseofulvin]	0.99	0.976	1	0.996	0.998	0.99	1.03

SMILES	growth AUC normalised to DMSO control [1]	growth AUC normalised to DMSO control [2]	growth AUC normalised to DMSO control [3]	growth AUC normalised to DMSO control [4]	growth AUC normalised to DMSO control [5]	growth AUC normalised to DMSO control [6]	growth AUC normalised to DMSO control [7]
CN/C(=N\CCSCc1nc[nH]c1C)NC#N [Cimetidine]	0.995	1.02	1	0.996	0.992	1	1
C/C(=C(\CCOC(=O)c1ccccc1)SS/C(CCOC(=O)c1ccccc1)=C(/C)N(C=O)Cc1cnc(C)nc1N)N(C=O)Cc1cnc(C)nc1N [Bisbentiamine]	1.02	1.07	1.01	0.999			
CCCC(=O)OCOC(=O)C1=C(C)NC(C)=C(C(=O)OC)C1c1cccc(Cl)c1Cl (centres undefined) [Clevidipine]	0.986	0.992	0.98	1			
Cn1cc([S+](C)[O-])c(=O)c2ccc(F)cc21 (centres undefined) [Flosequinan]	1.04	1.03	0.992	0.99			
O=c1[nH]cnc2c1ncn2[C@H]1CC[C@@H](CO)O1 [Didanosine]	1	0.973	0.992	0.949	1.01	1.04	0.73 (active)
Cn1c(=O)c2nc[nH]c2n(C)c1=O [Theophylline monohydrate]	1.02	1.01	1.01	1	1.05	1.07	1.02
O=C(C1CCCCC1)N1CC(=O)N2CCc3ccccc3C2C1 (centres undefined) [Praziquantel]	0.997	1.03	1.01	0.997			0.996
CC#CCn1c(N2CCC[C@@H](N)C2)nc2c1c(=O)n(Cc1nc(C)c3ccccc3n1)c(=O)n2C [Linagliptin]	0.987	1.02	1	0.98			
O=C(O)Cc1csc(-c2ccc(Cl)cc2)n1 [Fenclozic acid]	1.01	1.03	1.01	0.98			
COc1cc([C@@H]2c3cc4c(cc3[C@@H](O[C@@H]3O[C@@H]5CO[C@@H](C)O[C@H]5[C@H](O)[C@H]3O)[C@H]3COC(=O)[C@H]23)OCO4)cc(OC)c1O [Etoposide]		1.09	1	0.0378 (active)	1.03	1.02	0.99
CCOc1nc2cccc(C(=O)OCc3oc(=O)oc3C)c2n1Cc1ccc(-c2ccccc2-c2noc(=O)[nH]2)cc1 [Azilsartan medoxomil]	0.988	0.962	1	0.998			
C=C(CC)C(=O)c1ccc(OCC(=O)O)c(Cl)c1Cl [Ethacrynic acid]	0.994	1.01	1	1.02	0.998	1.02	
C[C@@H]1C[C@H]2[C@@H]3C[C@H](F)C4=CC(=O)C=C[C@]4(C)[C@@]3(F)[C@@H](O)C[C@]2(C)[C@@]1(O)C(=O)COC(=O)C(C)(C)C [Flumethasone pivalate]	0.995	1	0.999	1			
CC(=O)OC(C)OC(=O)C(C)c1ccc(-c2ccccc2)c(F)c1 (centres undefined) [Flurbiprofen axetil]	1.09	1.1	1.01	0.856			
O=C(c1cc(O)c(O)c(O)c1)c1ccc(O)c(O)c1O [Exifone]	0.975	0.993	0.986	0.995			
CCN1CC(CCN2CCOCC2)C(c2ccccc2)(c2ccccc2)C1=O (centres undefined) [Doxapram hydrochloride]	1.05	1.03	1.02	0.996			
O=C(O)CSCC(=O)NC1CCSC1=O (centres undefined) [Erdosteine]	1.02	1.04	1	0.999			
O=C(Oc1cccc2cccnc12)c1ccccc1 [Benzoxiquine]	0.935	0.934	0.994	0.968			
